Screening results as filed in PubChem BioAssay.
In the library only some 2.7% were active in any assay of this set; here they are far more common.
MsrA act = activators of bovine methionine sulfoxide reductase A; purified bovine MsrA, absorbance read-out; hit rate 0.3% among 360,000; activation, % at 10.6 µM; AID 602163; in the data active = activation above about 7.5%;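 also: 0% = vehicle and 100% = reference activator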
rCAG binder = binds r(CAG) RNA repeats; inhibition, % at 3 µM; r(CAG) RNA repeat, TO-PRO-1 dye displacement fluorescence; hit rate 1.3% among 370,000;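 active = inhibition above the plate cutoff, the mean of all test compounds on that plate plus 3 SD, cut at about 35% in these data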;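 also: 0% = DMSO alone and 100% = 100 µM mitoxantrone as full dye displacement; higher means more dye released from RNA so lower well fluorescence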
NadD block = NadD (S. aureus) enzyme inhibition | purified NadD enzyme, colorimetric absorbance read-out | inhibition, % at 20 µM | hit rate 0.78% among 360,000; in the data active = inhibition above about 26%
MsrA inhibitor = inhibitors of bovine MsrA; purified bovine MsrA, absorbance read-out; inhibition, % at 15.5 µM; hit rate 0.75% among 360,000; AID 651718; in the data active = inhibition above about 4.5%;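 also: 0% = vehicle wells with enzyme and 100% = reference inhibitor wells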
rCAG binder conf = r(CAG) RNA repeat binding, confirmation. hit rate 70% among 4,300. TO-PRO-1 dye displacement fluorescence. shares compounds with rCAG binder. inhibition, % at 3 µM. AID 652065;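 active = inhibition above a per-plate cutoff, the mean inhibition of sample wells plus 3 SD, cut at about 35% in these data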;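 also: loss of TO-PRO-1 fluorescence as compound displaces dye from 1x1 AA loop RNA; 0% = DMSO only wells and 100% = 100 µM mitoxantrone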
DNA CAG counter = counter-screen for rCAG RNA binders: DNA CAG dye complex inhibitors | d(CAG) DNA oligo TO-PRO-1 dye displacement, fluorescence | shares compounds with rCAG binder | hit rate 94% among 4,300 | inhibition, % at 3 µM;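 active = inhibition above its plate's cutoff, the mean test-well inhibition plus 3 SD, cut at about 4.8% in these data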;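 also: 0% = DNA dye mix with DMSO and 100% = 100 µM mitoxantrone; hits displace the dye from DNA and so lower well fluorescence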
dCAG dye DR = counter-screen for rCAG binders: inhibitors of DNA CAG TO-PRO-1 complex. shares compounds with rCAG binder. DNA CAG/GTC duplex TO-PRO-1 dye displacement fluorescence. IC50, µM. hit rate 20% among 250. AID 686960; in the data active = IC50 below about 10 µM
* marks the source's active call; other numbers are inactive results; i = inactive; / = no result shown.

SMILES	MsrA act	rCAG binder	NadD block	MsrA inhibitor	rCAG binder conf	DNA CAG counter	others
O=C(O)c1ccccc1NS(=O)(=O)c1ccc(N/N=C/c2ccc(O)c(O)c2)c([N+](=O)[O-])c1	-8.1	92.5*	18.9	4.8*	90.6*	70.0*
NC1=NC(=O)/C(=C\c2ccco2)S1	-1.3	36.9*	2.2	4.2	15.4	5.7*
CCOc1ccc(Br)cc1S(=O)(=O)Nc1ccc(Cl)c(S(=O)(=O)N(CC)c2ccccc2)c1	-2.7	29.7	5.7	1.0	/	/
Cc1cc(/C=N/NC(=O)C(O)(c2ccccc2)c2ccccc2)c(C)n1-c1cccc(C(=O)O)c1	-5.0	40.7*	20.7	0.7	57.9*	25.8*
Cn1cccc1C(=O)OCC(=O)NC(=O)NC1CCCCC1	1.9	-5.8	0.2	0.0	/	/
CC1(C(=O)NS(=O)(=O)c2cccc(Cl)c2)CCN1C(=O)C1(c2ccc(Cl)cc2)CCC1 (stereo unspecified)	1.4	61.2*	7.0	-0.5	67.5*	18.0*
COc1ccc(N=C2NC(=O)/C(=C\c3ccco3)S2)cc1	-8.2	17.1	7.6	2.3	/	/
COc1ccc(S(=O)(=O)Nc2ccc(N3CCOCC3)nc2)cc1	-2.2	-1.0	0.7	1.8	/	/
C=CCN1C(=O)C(CC(=O)O)SC1=Nc1cccc([N+](=O)[O-])c1 (stereo unspecified)	-1.1	1.1	-0.8	-0.8	/	/
O=C(CN1C(=O)NC2(CCCCCC2)C1=O)NCCc1ccccc1	-0.5	3.4	4.6	-0.9	/	/
O=C(O)c1cccc(-n2cccc2/C=C2\NC(=O)N(Cc3ccc(F)cc3)C2=O)c1	-7.4	29.7	3.4	3.2	/	/
Nc1cccc2nc3ccccc3cc12	-0.9	/	-1.3	/	/	/
Cc1ccc(S(=O)(=O)Oc2ccccc2/C=N/Nc2ccc(C(=O)O)cc2)cc1	-8.8	50.1*	-8.4	4.1	29.4	6.1*
O=S(=O)(Nc1ccncc1Cl)c1ccc2ccccc2c1	-5.2	5.5	2.4	-1.1	/	/
CCNc1nc(NCC)nc(N/N=C/c2ccc(O)c(O)c2)n1	-4.5	0.1	1.7	1.7	/	/
O=C(O)COc1ccccc1C=NNc1ccc([N+](=O)[O-])cc1S(=O)(=O)Nc1ccc(Cl)cc1	6.7	88.0*	9.5	1.9	90.7*	69.1*
Cc1ccc([C@@H]2CC=C(C(=O)O)[C@H](c3ccccc3F)N2S(=O)(=O)c2ccc(C)cc2)cc1	-0.7	61.0*	3.0	0.2	55.3*	20.6*
CN(C)S(=O)(=O)c1cccc(-c2nn(-c3ccccc3)cc2/C=C2\SC(=S)NC2=O)c1	-11.6	69.0*	27.0	0.2	88.6*	66.0*
COc1ccccc1OCC(=O)Nc1cc(NC(=O)COc2ccccc2OC)cc(C(=O)O)c1	-2.5	45.6*	-3.7	-0.3	11.1	1.8
CC(C)CN1C(=O)[C@@]2(CC(=O)N(C)C2c2ccccc2)c2cc(-n3cc(CCc4ccccc4)nn3)ccc21 (stereo partly specified)	/	4.2	/	/	/	/
CC(C)C(OC(=O)C1=Cc2ccccc2OC1)C(=O)NCC1CCCO1 (stereo unspecified)	-5.1	35.4*	14.6	-0.5	48.2*	16.5*
COC(=O)c1sccc1NC(=O)CSc1ccccc1NS(=O)(=O)c1ccc(F)cc1	2.7	26.8	-8.5	0.1	/	/
O=C(Nc1c(C(=O)Nc2cccc3ccccc23)cnn1-c1ccccc1)c1ccco1	2.6	64.1*	0.0	0.6	49.0*	16.2*
O=C(NC(=S)Nc1nc(-c2ccccc2)cs1)c1cccnc1	-1.3	6.3	11.6	-0.1	/	/
CCCn1c(SCC(=O)N2CCCC(C)C2)nnc1-c1ccccn1 (stereo unspecified)	-3.2	-11.1	-0.9	0.2	/	/
SMILES	MsrA act	rCAG binder	NadD block	MsrA inhibitor	rCAG binder conf	DNA CAG counter	others
Cc1ccc(S(=O)(=O)/N=C2/NC(=O)/C(=C\c3ccco3)S2)cc1	-3.7	69.0*	0.8	2.3	42.7*	11.3*
Cc1cc(/C=N/NC(=O)c2cccc(N(C)C)c2)c(C)n1-c1cc(C(=O)O)cc(C(=O)O)c1	-9.3	/	6.7	/	/	/
CCOC(=O)c1ccc(/C=C2/C=C(c3ccccc3)N(c3ccc(Cl)c(C(=O)O)c3)C2=O)cc1	-6.0	60.6*	28.5	0.0	70.2*	31.9*
Cc1nn(CCC#N)c(NC(=O)c2ccc(Cl)cc2)c1P(=O)(Nc1ccc([N+](=O)[O-])cc1)N1CCOCC1 (stereo unspecified)	-13.3	9.2	-0.2	2.2	/	/
COc1ccc(-n2c(SCC(=O)NNC(=S)Nc3ccccc3)nc3ccccc3c2=O)cc1	/	49.6*	/	/	43.2*	16.4*
COc1ccccc1N1CCN(C(=O)Cc2ccc(Cl)cc2)CC1	0.5	-5.7	-0.2	1.3	/	/
O=C(O)c1ccc(N/N=C/c2cn(Cc3ccc(F)cc3)c3ccccc23)cc1	-14.3	80.9*	18.0	2.5	75.1*	34.9*
O=C(O)c1ccc(NC(=O)c2cn(-c3ccccc3)nc2-c2cccc(Cl)c2)cc1	5.7	35.8*	-1.2	-0.1	55.3*	18.9*
NC(=S)N=Nc1c(O)[nH]c2c(Br)cc(Br)cc12	-11.2	2.9	9.1	1.7	/	/
Cc1ccccc1S(=O)(=O)N1CC(C(=O)O)=CC[C@H]1c1ccc(Cl)cc1	-3.7	22.2	-7.3	1.6	/	/
Cc1cccc(NC(=O)/C(C#N)=C\c2cn(CC(=O)O)c3ccccc23)c1	-3.7	1.8	-5.1	1.3	/	/
O=[N+]([O-])c1ccc(NC2CCCC2)cc1	-5.8	3.0	1.3	-0.3	/	/
COc1cccc(-c2nn(-c3ccc(C)cc3)cc2C(=O)N2CCN(C3CCS(=O)(=O)C3)CC2)c1 (stereo unspecified)	-1.3	5.7	1.0	-0.3	/	/
COc1cc(CNc2cccc3[nH]c(C(F)(F)F)nc23)cc(OC)c1	-0.5	44.0*	14.9	0.8	35.2*	18.2*
CC(=O)C1=CCC(c2ccc(Cl)c(Cl)c2)N(S(=O)(=O)c2ccc(C)cc2)C1 (stereo unspecified)	-3.7	4.3	-2.6	1.1	/	/
O=C(O)CSc1nc(SCc2ccccc2Cl)nc2c1CCCC2	-5.6	41.5*	4.8	-1.2	35.7*	11.2*	dCAG dye DR=>29.9
Cc1cc(Nc2ccc(Br)cc2)nc(-c2ccccc2O)n1	-1.1	38.0*	1.6	1.9	16.3	3.6
O=C(O)c1ccc(N/N=C/c2ccc(-c3cc(Cl)ccc3Cl)o2)cc1	-1.9	45.0*	11.4	1.1	50.6*	17.8*
COc1cccc(-c2nc(SCC(=O)Nc3nc(-c4ccccc4)c(C)s3)[nH]c(=O)c2C#N)c1	-2.0	69.9*	26.0	0.3	91.5*	75.5*
CCOC(=O)[C@]12CCCCC/C=C\1N(CCc1ccc(Cl)cc1)C(=O)[C@H]2CC(=O)N1CCCC1	/	-0.6	/	/	/	/
S=c1[nH]nc(-c2cc(-c3ccccc3)n[nH]2)n1/N=C/c1c(Cl)cccc1Cl	-0.2	43.5*	26.4	1.3	67.7*	28.9*
O=C(COC(=O)c1ccc(O)cc1)Nc1cc(S(=O)(=O)N2CCCCCC2)ccc1Cl	0.1	10.9	-13.1	-0.9	/	/
